The source made the active and inactive calls. Calls come from the whole dose curve; as a rule, active = well fitted curve in the direction sought with a large enough effect; inconclusive = small, poorly fitted or top-dose-only effect, or another doubt; inactive = no such curve, though single readings can be large or run the other way.
Target: Alpha-galactosidase (Coffea arabica) (UniProt Q42656)
Assay: Counterscreen for Glucocerebrosidase Inhibitors: qHTS Assay for Coffee Bean alpha-Galactosidase at pH 4.5 (AID 957)
Details: purified coffee bean alpha-galactosidase, fluorogenic substrate; series mostly up to 76.9 µM
Outline: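 Green coffee bean enzyme (2 nM final) was incubated with compounds (0.7 nM to 77 uM) and 4-methylumbelliferyl alpha-D-galactopyranoside (80 uM final) in 50 mM citric acid, 0.005% Tween-20, pH 4.5, 20 min at room temperature; AC50 from Hill fits.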

Chain of Alpha-galactosidase (Coffea arabica) (Q42656 whole entry, looked up): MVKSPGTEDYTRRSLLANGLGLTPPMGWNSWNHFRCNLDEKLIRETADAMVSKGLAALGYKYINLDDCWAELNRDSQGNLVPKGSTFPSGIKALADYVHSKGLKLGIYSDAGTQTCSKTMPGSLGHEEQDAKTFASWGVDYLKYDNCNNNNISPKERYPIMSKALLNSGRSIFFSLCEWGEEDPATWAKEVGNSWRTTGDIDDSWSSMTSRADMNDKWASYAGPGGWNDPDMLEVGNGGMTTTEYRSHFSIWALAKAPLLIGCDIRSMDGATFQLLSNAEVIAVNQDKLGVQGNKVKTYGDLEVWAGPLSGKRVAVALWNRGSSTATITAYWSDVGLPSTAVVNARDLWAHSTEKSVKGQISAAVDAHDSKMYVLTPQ

SMILES | outcome
CCCCc1ccc(C(=O)O)nc1 | inactive
NCc1cc(=O)[nH]o1 | inactive
c1ccc2sc(C3(N4CCCCC4)CCCCC3)cc2c1 | inactive
NCCc1c[nH]c2ccccc12 | inactive
CCN(CC)CCNC(=O)c1ccc(NC(C)=O)cc1 | inactive
NC(N)=NOCCC(N)C(=O)O (stereo not given) | inactive
CC1=NN=C(c2ccc(N)cc2)c2cc3c(cc2C1)OCO3 | inactive
CCOC(=O)C1=C[C@@]2(CC)CCCN3CCc4c(n1c1ccccc41)[C@H]32 | inactive
CS(=O)(=O)Nc1ccc([N+](=O)[O-])cc1Oc1ccccc1 | inactive
CCCN(CCC)[C@@H]1CCc2ccc(O)cc2C1 | inactive
Cc1c(C(=O)c2cccc3ccccc23)c2cccc3c2n1[C@H](CN1CCOCC1)CO3 | inactive
CCN1CCc2nc(N)oc2CC1 | inactive
c1ccc(CCCN2CCN(CCOC(c3ccccc3)c3ccccc3)CC2)cc1 | inactive
CC(=O)Oc1ccccc1C(=O)O | inactive
CCn1cc(C(=O)O)c(=O)c2cc3c(cc21)OCO3 | inactive
C[C@@H]1O[C@H](C[N+](C)(C)C)C[C@H]1O | inactive
NC(=NCCC[C@H](N)C(=O)O)N[N+](=O)[O-] | inactive
NCCc1c[nH]c2ccc(O)cc12 | inactive

SMILES | outcome
CC(C)c1ccc2c(c1)c(SC(C)(C)C)c(CC(C)(C)C(=O)O)n2Cc1ccc(Cl)cc1 | inactive
CC(=O)NCCc1c[nH]c2ccccc12 | inactive
CC[C@@]1(O)C(=O)OCc2c1cc1n(c2=O)Cc2cc3ccccc3nc2-1 | inactive
Clc1cnc(Oc2ccc(Oc3ncc(Cl)cc3Cl)cc2)c(Cl)c1 | inactive
Cc1cccc(C#Cc2ccccc2)n1 | inactive
O=C1CCCN1CC#CCN1CCCC1 | inactive
Cc1nccc2c1[nH]c1ccccc12 | inactive
C#CCOC(=O)C1=CCCN(C)C1 | inactive
CCCN1CCC[C@H](c2cccc(O)c2)C1 | inactive
CC(C)Oc1cccnc1N(C)C1CCN(Cc2ccccc2)CC1 | inactive
Cc1nc(-c2ccc(-c3ccc(C(=O)N4CCc5cc6c(cc54)C4(CCN(C)CC4)CO6)cc3)c(C)c2)no1 | inactive
CN[C@@H]1C[C@@H](c2ccc(Cl)c(Cl)c2)c2ccccc21 | inactive
S=C(NC1CCCCC1)N1CCC(c2cnc[nH]2)CC1 | inactive
CCCN1CCO[C@@H]2c3cc(O)ccc3OC[C@H]21 | inactive
Cn1cnc(CCN)c1 | inactive
CCc1c(C)[nH]c2c1C(=O)C(CN1CCOCC1)CC2 (stereo not given) | inactive
CNCCc1ccc(O)c(O)c1 | inactive

— PubChem BioAssay (NCATS)
